Shown are actives, neighbours in structure and some others; about 5.7% of the full set was active somewhere.
ATXN2 expr inh: ATXN2 expression inhibition; AID 1745845; Potency, µM (doses to about 57 µM), for inactives: at the highest dose activity change, negative = inhibition, hits mostly inhibitors; HEK-293 ATXN2-luciferase reporter, luminescence, 24 h; hit rate 0.72% among 360,000; also: potency is read from the fitted curve at half-maximal effect; % is scaled to controls: 0 for no effect and ±100 for the full control effect; nearly all actives have a fitted effect of over 55% in size
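ATXN2-luciferase reporter cells (luciferase flanked by upstream and downstream ATXN2 gene portions) were treated 24 h at 37 °C with compounds at up to 57 uM. SteadyGlo luminescence gave expression; GF-AFC fluorescence gave viability.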
IL1B secr inh: inhibitors of inflammasome signaling (IL-1 beta secretion); THP-1 LPS/ATP IL-1B secretion, AlphaLISA, 16 h; hits give low values; activity change, % at 57.5 µM; hit rate 4.7% among 360,000; AID 743279; in the data active = activity change below about -50%; inconclusive = mostly about -30% to -49%; also: % is scaled to controls: 0 for no effect and ±100 for the full control effect
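Secreted IL-1B measured by AlphaLISA bead assay after 16 h compound exposure of THP-1 cells; compounds (final up to 57.5 uM) added 1 h before LPS (250 ng/mL) and ATP (1.25 mM) stimulation; lower signal means less secretion.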
TGFb SMAD3 inh: TGF-b pathway inhibition | HepG2 CAGA-GFP TGF-b/SMAD3 reporter, GFP fluorescence, 18 h; TGF-beta stimulated, 500 pg/mL final | hit rate 1.2% among 410,000 | Potency, µM (highest dose often 46.1 µM), inactives show top-dose activity, negative = inhibition, hits mostly inhibitors; also: potency is read from the fitted curve at half-maximal effect; % is scaled to controls: 0 for no effect and ±100 for the full control effect; nearly all actives have a fitted effect of over 65% in size
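GFP signal (ex488/em500-530) from TGF-beta-stimulated HEPG2 CAGA-GFP cells, 500 pg/mL final, 18 h at 37 degrees C in DMEM plus 1% FBS, normalized to unstimulated and DMSO-stimulated controls.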
HepG2 tox: counter-screen for TGF-b inhibitors: cytotoxicity in HepG2 cells. Potency, µM (doses to about 46.1 µM), for the others: top-dose activity change, negative = cytotoxicity, hits mostly cytotoxic. HepG2 CAGA-GFP viability, ATP luminescence, 18 h. AID 588856. hit rate 0.76% among 410,000; also: potency is read from the fitted curve at half-maximal effect
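CellTiter-Glo luminescence gave cytotoxicity after 18 hours at 37 degrees C. The cells were HepG2 CAGA-GFP in 1% FBS DMEM, stimulated with 500 pg/mL TGF-beta after compound addition. %Activity was normalised to no-cell wells (complete cell-killing) and DMSO (no toxicity), and curves were fitted and classified.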
S2 tox: viability counter-screen for ATXN expression inhibitors; S2 cells (HEK-293 line with an ATXN2-luciferase reporter) viability, CellTiter-Fluor protease fluorescence, 24 h; Potency, µM (top dose mostly 56.7 µM), most hits filed as cytotoxic; hit rate 0.49% among 400,000; also: potency is read from the fitted curve at half-maximal effect; nearly all actives have a fitted effect of over 40% in size
An asterisk follows results filed as active; i = inactive; ? = inconclusive; / = no result given; ! = a repeat was not active. Unless noted, calls follow the shape of the dose curve; as a rule, active = well fitted curve in the direction sought with a large enough effect; inconclusive = small, poorly fitted or top-dose-only effect, or another doubt; inactive = no such curve, though single readings can be large; an effect the other way counts as inactive or inconclusive.

SMILES	ATXN2 expr inh	IL1B secr inh	TGFb SMAD3 inh	HepG2 tox	S2 tox
O=[N+]([O-])c1cc2c(cc1/C=N\NS(=O)(=O)c1ccccc1)OCO2	-7%	-12	1%	6%	i
CCCCc1nnc(NC(=O)CCS(=O)(=O)c2ccc(C)cc2)s1	4%	6	-20%	2%	i
Cc1nn(-c2ccc(F)cc2)c(Cl)c1C(=O)N(C)CC(=O)Nc1cccc(F)c1	-15%	-52*	-14%	13%	i
CCOC(=O)C(=O)Nc1nnc2n1CCS2	/	/	?	-2%	/
CCC1CCc2sc(C(=O)N3CCCN(C)CC3)cc2C1 (stereo unspecified)	41%	-69*	4%	-5%	i
COc1nn(-c2ccccc2)c(=O)c(Cl)c1Cl	?	-96*	14µM*	14µM*	?
CN(CCOc1ccccc1)CC(=O)Nc1ccc(Cl)c(S(=O)(=O)N(C)C)c1	-22%	-51*	?	1%	i
COc1cc(N2CCC(C(N)=O)CC2)ccc1Nc1nc(N)c(Cl)c(Nc2ccccc2S(=O)(=O)C(C)C)n1	-15%	/	/	/	/
C[C@]12c3[nH]c4ccc(Cl)cc4c3CCN1C(=O)[C@@H](CC(=O)NCCN1CCOCC1)C[C@@H]2C(=O)N1CCCCC1	-1%	-22	-3%	1%	i
CN(C(=O)CSc1nncc2ccccc12)c1ccccc1	10%	-87*	-5%	1%	i
CC(C)C(NC(=O)c1ccccn1)c1nnc2n1CCN(Cc1ccc3ccccc3c1)CC2 (stereo unspecified)	/	/	/	/	i
CC(C)NC(=O)c1ccc(-n2c(-c3ccccc3)cc3c2CCCC3)cc1	/	/	?	-29%	/
CCCCCCCCCOC(=O)CNc1nc(C#N)nc(NCC(=O)OCCCCCCCCC)n1	/	/	7%	17%	/
O=C(NCc1ccco1)c1ccc2c(c1)N(Cc1ccc(Cl)cc1)CCS2	-18%	-60*	-2%	10%	i
Cc1ccccc1-c1nc(CS(=O)(=O)CC(=O)NCc2cccc(Cl)c2)c(C)o1	-39%	/	?	-50%	i
COc1ccc(C(CNC(=O)c2cccc(NS(=O)(=O)c3ccc(Br)cc3)c2)N(C)C)cc1 (stereo unspecified)	-35%	-27	-19%	7.1µM*	i
O=C(/C=C/c1ccc(F)cc1)c1ccc(N2CCOCC2)cc1	16%	-59*	4%	-15%	i
Cc1oc(-c2ccc(-c3ccccc3)cc2)nc1CN(CCO)C(C)C	34%	-82*	-15%	-23%	i
COC(=O)C1CCN(c2nc(CN(C)C3CCOC3)nc3cc(OC)c(OC)cc23)CC1 (stereo unspecified)	/	/	/	/	i
COc1ccc(NC(=O)C2CCC2)cc1S(=O)(=O)Nc1cc(C)ccc1Br	-15%	-69*	-18%	-17%	i
COC(=O)c1ccc(NC(=O)N2CCN(c3nnc(C)c4c(C)n(-c5ccccc5)nc34)CC2)cc1	4%	/	7%	2%	i
Cc1[nH]c2ccc(C(=O)OC(C)C(=O)NCc3ccccc3)cc2c1C (stereo unspecified)	-16%	-56*	-2%	-25%	?
Cc1cccc(C(=O)N2CCN=C2SCc2ccc([N+](=O)[O-])cc2)c1	-15%	-97*	13%	0%	i
CCOC(=O)c1cnc2c(Cl)c(Cl)ccc2c1N1CCN(C)CC1	-18%	-50*	1%	-47%	i
COc1ccc(/C=C/C(=O)NCC2COc3ccccc3O2)c(OC)c1 (stereo unspecified)	3%	-59*	-2%	16%	i
SMILES	ATXN2 expr inh	IL1B secr inh	TGFb SMAD3 inh	HepG2 tox	S2 tox
CC(C)c1c(C(=O)Nc2ccccc2)c(-c2ccccc2)c(-c2ccc(F)cc2)n1CC[C@H](O)C[C@@H](O)CC(=O)O	19%	/	/	/	/
CC1CCN(C(=O)Cn2c(SCC(=O)Nc3ccc(F)cc3)nc3ccccc32)CC1	-5%	/	-7%	8%	?
Cc1ccc2nc(C(F)(F)F)c(C#N)c(N)c2c1	-36%	-101*	?	-4%	i
COc1ccc(Nc2nc(N)c([N+](=O)[O-])c(NC3CCCCC3)n2)cc1	?	-95*	?	22µM*	/
Cc1ccc(NC2=C/C(=N\S(=O)(=O)c3cccs3)c3ccccc3C2=O)c(C)c1	?	-97*	2.5µM*	4.5µM*	8.9µM*
C=CCn1cnc2c(c1=O)c1nc3ccccc3nc1n2/N=C/c1ccccn1	?	-65*	0%	-16%	i
O=S(=O)(c1ccccc1)N1CCN=C1SCc1ccc(Cl)c(Cl)c1	-25%	-29	0%	27%	i
CCOc1ccc(CNC(=O)C2CCN(S(=O)(=O)N3CCCCC3)CC2)cc1	/	/	?	-6%	/
O=C(O)/C=C/C(=O)Nc1ccccc1-c1ccccc1	10%	-15	-3%	-11%	i
CCNc1nc(C#N)nc(Nc2ccccc2)n1	/	/	-7%	-14%	/
O=C(CSc1nccn1Cc1ccc(F)cc1)NCc1ccc(F)cc1	-4%	/	5%	-6%	i
CN(C)C(=S)N=Nc1[nH]c2ccccc2c1O	/	48	2.8µM*	-72%	/
CCN1CCCC1CNC(=O)c1ccc(Sc2ccccc2Cl)c([N+](=O)[O-])c1 (stereo unspecified)	7%	-50*	3%	-21%	i
COc1cccc(CNC(=O)CSC2=Nc3ccccc3C3=NC(C(C)C)C(=O)N23)c1 (stereo unspecified)	6%	/	2%	-21%	i
CC1(C)CC(=O)C=C(c2ccc(I)cc2)C1	5%	-74*	-17%	-30%	i
Cc1ccc(-c2c(C(=O)NCCc3ccc(Cl)cc3)oc(=O)c3ccccc23)cc1	-38%	/	11µM*	-2%	i
Cc1cc([N+](=O)[O-])ccc1NCc1ccccc1[N+](=O)[O-]	0%	-71*	3%	5%	?
CC(C)[C@H](CN1CCC[C@H]1CN1C(N)=NC[C@H]1C(C)C)N1C[C@@H](Cc2ccccc2)N(CCCC2CCCC2)C1=N	5%	-60*	20%	-5%	i
O=C(NCc1ccco1)c1cc2nc(-c3cccs3)cc(C(F)(F)F)n2n1	-13%	-21	-11%	-2%	i
CC(=O)c1sc(NC(=O)c2cc(-c3ccccc3)nn2-c2ccccc2)nc1C	?	-61*	0%	-6%	i
Cc1ccc(C(=O)Nc2cccc(C(F)(F)F)c2)cc1-c1ccc2nc(NCCN3CCOCC3)ncc2c1	6.1µM*	/	/	/	/
O=C(NCCCN1CCOCC1)c1ccc(CSc2ccc(Cl)cc2)cc1	?	-62*	-34%	-30%	?
O=C1C(c2ccccc2)=[N+]([O-])c2ccccc21	?	-88*	?	11µM*	?
